Screening data (PubChem)
In the library only some 6.9% were active in any assay of this set; here they are far more common.
PLK1 PBD inh: inhibitors of human PLK1 polo-box domain binding. 360,000 tested, 2.8% active. Plk1 PBD binding of FITC phosphopeptide, fluorescence polarization. P53350. Potency, µM, without a hit: max response, negative = inhibition, hits mostly inhibitors; also: series mostly up to about 57 µM; % is scaled to controls: 0 for no effect and ±100 for the full control effect; nearly all actives have a fitted effect of over 65% in size
BAZ2B inh: BAZ2B (human) inhibition. Q9UIF8. AlphaScreen BAZ2B-H3K14Ac peptide displacement. Potency, µM (doses to about 114 µM), without a hit: at the highest dose activity change, negative = inhibition, hits mostly inhibitors. 360,000 tested, 4.4% active. AID 504333; also: % is scaled to controls: 0 for no effect and ±100 for the full control effect; nearly all actives have a fitted effect of over 60% in size
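In this displacement format the biotinylated H3(5-23) peptide acetylated at Lys14 serves as ligand at 50 nM, with BAZ2B at 50 nM in PBS pH 7.4 containing 0.01% Tween-20. Donor and acceptor beads are 10 ug/mL final.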
VDR inhibitor: vitamin D3 receptor (human) inhibition | P11473 | VDR-SRC2-3 peptide fluorescence polarization, 2 h | Potency, µM, for inactives: max response, negative = inhibition, hits mostly inhibitors | 400,000 tested, 0.93% active | AID 504847; also: % is scaled to controls: 0 for no effect and ±100 for the full control effect
Target sequence (P11473 whole entry, looked up): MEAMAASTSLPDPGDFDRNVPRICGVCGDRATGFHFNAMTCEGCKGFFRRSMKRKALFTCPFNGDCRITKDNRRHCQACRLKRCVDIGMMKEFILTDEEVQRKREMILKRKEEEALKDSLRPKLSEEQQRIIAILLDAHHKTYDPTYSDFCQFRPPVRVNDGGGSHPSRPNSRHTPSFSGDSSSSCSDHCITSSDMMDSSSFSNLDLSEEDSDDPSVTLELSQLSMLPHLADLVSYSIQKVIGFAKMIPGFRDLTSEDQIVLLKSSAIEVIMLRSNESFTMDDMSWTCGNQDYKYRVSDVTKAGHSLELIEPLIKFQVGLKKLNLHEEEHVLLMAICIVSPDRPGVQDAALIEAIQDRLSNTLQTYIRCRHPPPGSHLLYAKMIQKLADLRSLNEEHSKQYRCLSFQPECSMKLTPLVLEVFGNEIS
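Reagent solutions, kept cold and dark, are dispensed first; compounds are then pinned in at 23 nl, plates briefly spun, and incubated 2 h at ambient temperature. Inhibition of VDR–SRC2-3 peptide binding is read by fluorescence polarization.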
JMJD2A Tudor: inhibitors of human JMJD2A Tudor domain; Potency, µM (doses to about 114 µM), for inactives: at the top dose activity change, negative = inhibition, most hits filed as inhibitors; AlphaScreen JMJD2A-Tudor / H3K4me3 peptide binding; 390,000 tested, 4.4% active; O75164; also: % is scaled to controls: 0 for no effect and ±100 for the full control effect; nearly all actives have a fitted effect of over 50% in size
L3MBTL1 inh: L3MBTL1 (human) inhibition | Q9Y468 | AlphaScreen L3MBTL1–H3K9me1 peptide binding | Potency, µM (doses to about 57.1 µM), for the others: top-dose activity, negative = inhibition, actives largely listed as inhibitors | 230,000 tested, 0.66% active | AID 485360; also: % is scaled to controls: 0 for no effect and ±100 for the full control effect; nearly all actives have a fitted effect of over 60% in size
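L3MBTL1 (50 nM) pre-complexed 30 min with biotinylated H3(1-15)K9me1 peptide (75 nM), then compounds added for 30 min at room temperature; AlphaScreen streptavidin donor/nickel chelate acceptor beads (10 ug/mL final) read after 30 min dark incubation.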
HP1b chromo inh: blocks HP1-beta chromodomain binding to methylated histone tails. AlphaScreen HP1-beta / biotin-H3K9me3 peptide binding. Potency, µM (series often up to 114 µM), for the others: at the highest dose activity change, negative = inhibition, most hits filed as inhibitors. 390,000 tested, 0.56% active. AID 540317; also: nearly all actives have a fitted effect of over 70% in size
Target sequence (P83916 whole entry, looked up): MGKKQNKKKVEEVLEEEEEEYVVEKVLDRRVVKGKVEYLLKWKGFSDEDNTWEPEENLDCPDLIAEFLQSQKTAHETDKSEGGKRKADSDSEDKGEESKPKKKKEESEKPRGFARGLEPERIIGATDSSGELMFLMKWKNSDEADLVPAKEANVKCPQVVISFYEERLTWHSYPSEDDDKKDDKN
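AlphaScreen: HP1-beta (50 nM) preformed 30 min with biotin-H3(1-18)K9me3 peptide (50 nM) in PBS pH 7.4, 0.01% Tween-20. Compound added for 30 min at RT, then streptavidin donor/nickel chelate acceptor beads (10 ug/mL) for 30 min.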
* hit, by the source's call; ? = inconclusive; . = no result shown; ! = not active in a repeat; [ ] = remark or other dose. Calls follow the shape of the dose curve; as a rule, active = well fitted curve in the direction sought with a large enough effect; inconclusive = small, poorly fitted or top-dose-only effect, or another doubt; inactive = no such curve, though single readings can be large; an effect the other way counts as inactive or inconclusive. Potency is read from the fitted curve at half-maximal effect.

SMILES	PLK1 PBD inh	BAZ2B inh	VDR inhibitor	JMJD2A Tudor	L3MBTL1 inh	HP1b chromo inh
COc1ccc2c(c1)C(=NN)c1cc(OC)ccc1-2	1%	40µM*	2%	56µM*	-15%	-20%
O=C1C2CC=CCC2C(=O)N1Cc1ccccc1 (stereo not drawn)	0%	3%	6%	1%	-3%	19%
CC(C)CNC(=O)c1cc(S(=O)(=O)N2CCOCC2)ccc1N1CCCC1	6%	-1%	-5%	-6%	.	17%
COc1ccccc1C(=O)NCc1ccco1	-8%	-11%	-5%	-16%	-6%	23%
CCOC(=O)CSc1nc(-c2ccccc2)ns1	3.4µM*	193%	?	98%	52%	86%
Cc1ccc(C2C(C(=O)c3cc4ccccc4o3)=C(O)C(=O)N2CCN2CCOCC2)o1 (stereo not drawn)	-24%	?	1%	89µM*	-2%	10%
O=C(NNc1ccc(F)cc1F)c1c(F)cccc1Cl	-10%	-2%	-13%	-14%	4%	-4%
Cc1cccc(OCC(O)CN2CC3(C)CC2CC(C)(C)C3)c1 (stereo not drawn)	-8%	?	16%	18µM*	?	-34%
C=CCOC(=O)c1[nH]c2c(c1C)C(=O)CC(c1ccco1)C2 (stereo not drawn)	?	50µM*	79µM*	20µM*	?	28µM*
CCCC(=O)OCCNc1cc(SCc2ccco2)c2nonc2c1[N+](=O)[O-]	?	25µM*	?	?	?	?
CCc1nc(Nc2ccc(N3CCN(C(C)=O)CC3)cc2)c2oc3ccccc3c2n1	1%	50µM*	14%	?	1%	0%
Clc1ccc(Cc2nn3c(Cn4nnc5ccccc54)nnc3s2)cc1	27µM*	0%	-22%	-13%	-3%	-19%
C#CC(C)(CC)NC(=O)Cn1nnc(-c2ccc(OCc3ccccc3F)cc2)n1 (stereo not drawn)	.	-14%	-8%	-5%	.	35%
Cc1cccc(OCCN2CCOCC2)c1C	6%	-16%	-2%	-3%	.	36%
CCOC(=O)CCn1c(=O)c2cccn2c2cccnc21	.	0%	28%	-3%	.	31%
Cc1cccc(NC(=O)CN2C(=O)S/C(=C\c3ccccn3)C2=O)c1	1%	4%	14%	-14%	9%	69%
Cc1ccc(NC(=O)c2sc(=S)n(-c3cc(C)ccc3F)c2N)cc1	12µM*	?	89µM*	?	.	?
COC(=O)Cc1c[nH]c2cccc(OCC(O)CN(Cc3ccc([N+](=O)[O-])cc3)C(C)(C)C)c12 (stereo not drawn)	-3%	71µM*	0%	?	-12%	?
COc1ccc(Cl)cc1C=CC=NNS(=O)(=O)c1ccc(C)cc1	1%	.	-6%	-31%	.	20%
COc1ccc(-c2nc3scc(CCNS(=O)(=O)c4cccs4)n3n2)cc1	.	-10%	10%	-17%	.	33%
Brc1ccc2[nH]c3nc(SCCN4CCOCC4)nnc3c2c1	-7%	-12%	7%	79µM*!	2%	6%
COc1ccc(NC(=O)CN(C)C(C)C(=O)NC(=O)NC2CCCCC2)cc1 (stereo not drawn)	0%	-5%	3%	-19%	.	18%
Cc1ccc(NC(=O)/C=C/c2ccccc2Cl)cc1Cl	.	1%	2%	-2%	.	27%
COCC(=O)N1CCC(Oc2ccc(C(=O)N3CCCCCCC3)cc2)CC1	1%	-2%	3%	-1%	.	30%
C=CCn1c(-c2cccc3ccccc23)n[nH]c1=S	-5%	-33%	2%	19%	.	18%
SMILES	PLK1 PBD inh	BAZ2B inh	VDR inhibitor	JMJD2A Tudor	L3MBTL1 inh	HP1b chromo inh
CCOC(=O)C1=C(C)N(c2ccc(OC)cc2)C(=O)/C1=C\c1ccc(O)c(OCC)c1	-14%	50µM*	?	14µM*	-16%	?
COc1ccc(CC(=O)N/N=C/c2cccn2-c2ccc([N+](=O)[O-])cc2)cc1OC	-9%	40µM*	11%	45µM*	?	?
CCCc1cc(=O)[nH]c(SCC(=O)N(C)CC(=O)Nc2ccccc2CC)n1	27µM*	6%	?	?	7%	-1%
COc1cccc(-n2c(CN3CCN(c4ccccn4)CC3)nc3ccc([N+](=O)[O-])cc3c2=O)c1	-7%	56µM*	-4%	-32%	.	-7%[57 µM]
Nc1ccc(NC(=O)c2ccc(C(=O)Nc3ccc(N)cc3)cc2)cc1	0%	71µM*	5%	56µM*	-1%	200%
O=C(O)CN1C(=O)/C(=C\c2ccccc2OCc2ccc(F)cc2)SC1=S	27µM*	-34%	?	?	.	-11%
Cc1cc2ncn(C3CC(=O)N(Cc4ccc(N5CCCC5=O)cc4)C3=O)c2cc1C (stereo not drawn)	7%	1%	-8%	-6%	-17%	15%
COc1ccc(NC(=O)CN2C(=O)C3(SCC(=O)N3c3cccc(OC)c3)c3ccccc32)cc1 (stereo not drawn)	.	1%[57.1 µM]	0%	-21%	.	-4%
O=C(O)C1CC(=O)N(c2ccc(F)cc2)C1 (stereo not drawn)	27µM*	-1%	?	50µM*	.	?
COc1ccc(C(=O)Nc2ccnn2C2CCN(Cc3cnn(C)c3)CC2)cc1	27µM*	-7%[57.1 µM]	-15%	-23%	.	28%
Cc1ccc(S(=O)(=O)Nc2ccc3cc([N+](=O)[O-])ccc3c2[N+](=O)[O-])cc1	24µM*	.	20%	?	.	-16%[57 µM]
Cc1ccc(C2CC(=O)C=C(NCc3ccccc3)C2)cc1 (stereo not drawn)	2%	-12%	-9%	-11%	-3%	11%
CC(C)n1c(N2CCCC2)nc2c1c(=O)[nH]c(=O)n2C	-3%	1%	-4%	-5%	.	39%
Cn1c(=O)c2[nH]c(-c3ccccc3)c(O)c2n(C)c1=O	27µM*	11%	-19%	-7%	1%	26%
O=C(N/N=C\c1cccnc1)c1cc(-c2ccc(Cl)s2)[nH]n1	?	50µM*	4%	56µM*	15%	-8%
CC(C)(C)CC(=O)OCC(=O)Nc1cc(C(C)(C)C)nn1-c1ccccc1	24µM*	6%	-24%	?	.	-1%
CN(C)/C=C1\SC(=S)N(c2ccc(Br)cc2)C1=O	-28%	40µM*	-22%	?	.	-11%
Cc1ccc(NC(=O)c2cc(S(=O)(=O)N3CCCC(C)C3)cn2C)c(Br)c1 (stereo not drawn)	.	-1%	-3%	-21%	.	14%[57 µM]
CCN(CC)c1ccc(NC(=O)CN2CCN(CC(=O)Nc3ccccc3OC)CC2)cc1	-5%	?	-12%	56µM*	.	?
COc1ccc2c(c1)Sc1ccccc1N2	-19%	20µM*	5%	40µM*	?	28µM*
CCOc1ccc(OCC)c(NC(=O)c2cnn(-c3ccc(F)cc3)c2C2CCN(C(=O)OC(C)(C)C)CC2)c1	.	-15%[57.1 µM]	-7%	?	.	12%
COc1cccc(C(=O)Nc2ccc3nc(SCCOc4ccccc4)sc3c2)c1	.	3%	6%	-12%	.	39%
